Measured values taken from PubChem BioAssay (Tox21).
Records with an inconclusive call do not appear. Calls of active or inactive are those of the source. The call rests on the fitted dose curve; in most records, active means well fitted inhibition curve with a large enough effect in the signal ratio in the repeat runs (not every such curve was filed as active); inconclusive means weak or mixed curves, or effect the other way; inactive means no such curve, though single readings can be large or run the other way; the % refers to the signal ratio.

What follows are molecules tested against Bile acid receptor (Homo sapiens) (UniProt Q96RI1) (assay: qHTS assay to identify small molecule antagonists of the farnesoid-X-receptor (FXR) signaling pathway (AID 743217)). Details: HEK293T FXR-UAS-bla, beta-lactamase ratio, CDCA-stimulated, 16 h; series mostly up to 62.6 µM.
Excerpt: U.S. Tox21 Program National Center for Advancing Translational Sciences [NCATS] NIH Chemical Genomics Center [NCGC] U.S. Environmental Protection Agency [EPA] National Institutes of Environmental Health Sciences [NIEHS] National Toxicology Program [NTP] U.S. Food and Drug Administration [FDA] Tox21 Assay Overview: The farnesoid-X-receptor (FXR), a nuclear hormone receptor, is highly expressed in liver, intestine, kidney and adrenal cortex. Natural ligands of FXR are the bile acids (Cholic acid, Chenodeoxy cholic acid etc). FXR is an important regulator of diverse metabolic pathways, including the bile acid homeostasis, lipid and glucose metabolisms. FXR regulates the expression of target genes by binding either as a monomer or as a heterodimer with the retinoid X receptor (RXR). Numerous studies have reported that FXR exerts protective function during cholestasis, diabetes, liver regeneration, and cancer. To identify compounds that inhibit FXR signaling, GeneBLAzer FXR-UAS-bla HEK 293T cell line (Invitrogen, Carlsbad, CA) containing a beta-lactamase reporter gene under the control of a UAS response element was used to screen the Tox21 10K compound library.
Tox21 Assay Protocol Summary: FXR-bla cells were dispensed at 5000 cells/5uL/well in 1536-well black wall/clear bottom plates using a Multidrop Combi (Thermo Fisher Scientific, Waltham, MA) dispenser. After the assay plates were incubated at 37C and 5% CO2 for 5 h, 23 nL of compounds dissolved in DMSO, positive controls or DMSO only was transferred to the assay plate by a Pintool station (Kalypsys, San Diego, CA), followed by addition of 1 uL Chenodeoxycholic acid (50 uM, final concentration in the wells). The assay plates were incubated at 37C for 16 h. After 1 uL of LiveBLAzerTM B/G FRET substrate was added using a Bioraptr Flying Reagent Dispenser (FRD) workstation (Beckman Coulter, Indianapolis, IN), the plates were incubated at room temperature for 2 h, and fluorescence intensity was measured by an Envision plate reader (PerkinElmer, Shelton, CT).

Sequence of Bile acid receptor (Homo sapiens) (Q96RI1 whole entry, looked up): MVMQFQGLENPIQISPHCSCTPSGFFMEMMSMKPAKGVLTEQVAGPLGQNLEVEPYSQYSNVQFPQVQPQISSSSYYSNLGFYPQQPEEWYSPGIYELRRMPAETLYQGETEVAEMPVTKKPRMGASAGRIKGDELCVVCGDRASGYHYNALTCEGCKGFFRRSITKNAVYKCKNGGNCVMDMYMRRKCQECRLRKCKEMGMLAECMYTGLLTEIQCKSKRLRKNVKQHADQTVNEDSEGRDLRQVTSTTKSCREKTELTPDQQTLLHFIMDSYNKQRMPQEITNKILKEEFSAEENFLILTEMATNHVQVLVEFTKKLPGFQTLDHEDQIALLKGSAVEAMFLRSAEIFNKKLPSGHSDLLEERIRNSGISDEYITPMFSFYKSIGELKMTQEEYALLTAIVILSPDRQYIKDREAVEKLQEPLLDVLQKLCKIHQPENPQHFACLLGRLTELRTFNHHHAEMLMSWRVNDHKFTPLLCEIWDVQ

Compound | outcome
Cc1cccc(C)c1N | inactive
c1ccc2c(c1)CCCC2 | inactive
CSc1nnc(C(C)(C)C)c(=O)n1N | inactive
OCc1ccco1 | inactive
C[C@H]1C(=O)O[C@@H]2CCN3CC=C(COC(=O)[C@](C)(O)[C@]1(C)O)[C@H]23 | inactive
Clc1cnc(Oc2ccc(Oc3ncc(Cl)cc3Cl)cc2)c(Cl)c1 | inactive
O=C(O)C1C(C(=O)O)C2(Cl)C(Cl)=C(Cl)C1(Cl)C2(Cl)Cl (stereo not given) | inactive
Nc1cc(Cl)cc(Cl)c1 | inactive
CC(C)CCCCCCOC(=O)c1ccccc1C(=O)OCCCCCCC(C)C | inactive
CNCC(O)c1ccc(O)cc1 (stereo not given) | inactive
ClCCOCCCl | inactive
CNc1cnn(-c2cccc(C(F)(F)F)c2)c(=O)c1Cl | inactive
Cc1cccc(C)c1NC(=O)CN1CCCC1=O | inactive
Nc1nc(N)nc(NC2CC2)n1 | inactive
CNC(=O)Oc1cccc2ccccc12 | inactive
O=C(O)CCCc1ccc(N(CCCl)CCCl)cc1 | inactive
CCOC(=O)CC(SP(=O)(OC)OC)C(=O)OCC (stereo not given) | inactive
Cc1cc(O)ccc1Cl | inactive
CNC(=O)O/N=C/C(C)(C)S(C)=O (stereo not given) | inactive
Nc1ccc(N)cc1 | inactive

Compound | outcome
CC(=O)C1CCOC1=O (stereo not given) | inactive
N#CN=C(N)N | inactive
COC(=O)Nc1cccc(OC(=O)Nc2cccc(C)c2)c1 | inactive
Cl[C@H]1OCCO[C@@H]1Cl | inactive
CCOc1ccc(N)cc1 | inactive
COP(=S)(OC)SCN1C(=O)c2ccccc2C1=O | inactive
O=C(O)C(Br)Br | inactive
C=CC(=O)OCCCCCC(C)C | inactive
Nc1cccc(Cl)c1 | inactive
Cc1cccc(N)c1C | inactive
[N-]=[N+]=CC(=O)OC[C@H](N)C(=O)O | inactive
CCCCC(CC)C(=O)Cl (stereo not given) | inactive
OCCCCO | inactive
FC(F)(F)c1ccc(Cl)cc1 | inactive
CCCOC(=O)c1ccccc1C(=O)OCCC | inactive
O=C(O)Cc1ccccc1 | inactive
C=CCN=C=S | inactive
O=[N+]([O-])c1ccc(Cl)c(Cl)c1 | inactive
COc1nc(NC(C)C)nc(NC(C)C)n1 | inactive
CNC(=O)O/N=C/C(C)(C)SC | inactive
